These results are taken from PubChem BioAssay.

“And” between values parts separate entries of the source, which are not always exact repeats. Equal entries are not always repeated. A number with no mark means an inactive call.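 How the source made its calls, unless noted: active means at least 20% inhibition of 6-phosphogluconate dehydrogenase activity; inactive means the rest.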

The first assay deals with Hepatitis C virus NS3 helicase. As to the kind of experiment: blockers of NS3h binding to ssDNA – biochemical, fluorescence polarization, LOPAC1280 library, primary screen (AID 687035; in the data active means inhibition above about 37%). To be noted: Purified HCV NS3 helicase, Cy5-dT15 ssDNA binding fluorescence polarization; active compounds read high; concentration not given here.
Regarding `O=c1c(-c2ccc(O)cc2)coc2cc(O)ccc12`, the inhibition is -4%.
As for `CCN1CCCC1CNC(=O)c1cc(S(N)(=O)=O)ccc1OC` (configuration not stated), the inhibition is -1%.
On the same count and under the same terms, to `O=C(O)c1cc([N+](=O)[O-])ccc1NCCCc1ccccc1` belongs -4%.
Consider `CC(CCc1ccc(O)cc1)NCCc1ccc(O)c(O)c1` (configuration not stated), for which the inhibition is -1%.
With `NC(=O)c1cccc(N)c1`, the inhibition was 0%.

Tested on in the next assay: not listed separately
As to the kind of experiment: compounds altering Cy5-DNA-NS3h complex signal – biochemical, LOPAC1280, artefact control for HCV NS3 helicase inhibitor project (AID 687037; call rule not given here). The settings on record: Cy5-DNA-NS3h complex fluorescence interference counterscreen.
As to `O=c1c(-c2ccc(O)cc2)coc2cc(O)ccc12`, the fluorescence ratio (interference) was 1.
For `CCN1CCCC1CNC(=O)c1cc(S(N)(=O)=O)ccc1OC` (configuration not stated), the fluorescence ratio (interference) was 1.1.
As for `O=C(O)c1cc([N+](=O)[O-])ccc1NCCCc1ccccc1`, the fluorescence ratio (interference) was 1.
For `CC(CCc1ccc(O)cc1)NCCc1ccc(O)c(O)c1` (configuration not stated), the fluorescence ratio (interference) was 1.
As for `NC(=O)c1cccc(N)c1`, the fluorescence ratio (interference) was 1.

A further assay deals with 6-phosphogluconate dehydrogenase, decarboxylating (Homo sapiens) (UniProt P52209). As to the kind of experiment: inhibition of human phosphogluconate dehydrogenase – biochemical, recombinant enzyme, NADPH absorbance, primary screen (AID 1159550). The settings on record: recombinant 6PGD, NADPH absorbance 341 nm; at 10 µM; active compounds read high.
6-phosphogluconate dehydrogenase, decarboxylating (Homo sapiens), sequence (P52209 whole entry, looked up): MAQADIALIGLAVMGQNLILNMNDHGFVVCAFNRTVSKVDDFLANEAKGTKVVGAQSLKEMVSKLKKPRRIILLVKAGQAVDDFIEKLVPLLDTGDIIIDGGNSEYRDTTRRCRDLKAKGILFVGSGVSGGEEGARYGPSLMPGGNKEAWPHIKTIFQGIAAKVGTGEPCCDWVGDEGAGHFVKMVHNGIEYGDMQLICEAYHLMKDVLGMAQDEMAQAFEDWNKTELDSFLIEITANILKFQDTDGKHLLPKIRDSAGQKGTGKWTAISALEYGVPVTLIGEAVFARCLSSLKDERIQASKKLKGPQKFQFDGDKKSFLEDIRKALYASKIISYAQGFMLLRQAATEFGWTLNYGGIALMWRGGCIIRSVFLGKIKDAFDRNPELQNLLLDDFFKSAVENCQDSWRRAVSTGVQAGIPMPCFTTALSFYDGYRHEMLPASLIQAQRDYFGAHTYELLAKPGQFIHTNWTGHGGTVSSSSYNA
In the case of `O=C(O)c1cc2ccccc2[nH]1`, the inhibition is 0.53%.
The same measure, in the same setting: the figure for `O=c1c(-c2ccc(O)cc2)coc2cc(O)ccc12` is 6.36%; for `O=C(/C=C/c1ccccc1)c1ccc(O[C@@H]2O[C@H](CO)[C@@H](O)[C@H](O)[C@H]2O)cc1O` it is 4.22%.
On the same count and under the same terms, to `CC(C)=CCc1c2c(c3occ(-c4ccc(O)cc4)c(=O)c3c1O)C=CC(C)(C)O2` belongs 8.7%.
The same measure, in the same setting: to `N#Cc1ccc2c(c1)N(CCCN1CCC(O)CC1)c1ccccc1S2` belongs -2.33%; to `CON`, 3.11%; to `CC(C)=CCc1c2c(c3occ(-c4ccc(O)c(O)c4)c(=O)c3c1O)C=CC(C)(C)O2`, 10.7%.
Consider `CC(C)=CCOc1cc2oc(=O)ccc2cc1O`, for which the inhibition was 1.28%.
For the molecule `C=C(C)[C@H]1COc2cc3oc(=O)ccc3cc2O1`, the inhibition was 5.71%.
Turning to `C=NC(C(=O)NC1C(=O)N2C1SC(C)(C)C2C(=O)O)c1ccccc1` (configuration not stated), the inhibition is -2.44%.
The same measure, in the same setting: the figure for `O=C1C=CC(=C(c2ccc(O)cc2)c2ccc(O)cc2)C=C1` is 7.03%; for `NC1=NCCN1CC(=O)O` it is -2.27%.
Same read-out and setting: to `C[C@@]12C(=O)OC(=O)[C@]1(C)[C@H]1CC[C@@H]2O1` belongs -26.6%; to `CC(=O)c1c(O)c(C)c(O)c2c1OC1=CC(=O)C(C(C)=O)C(=O)C12C` (configuration not stated), -11.1%; to `CC(=O)N[C@@H]1[C@@H](O)[C@H](O)[C@@H](CO)O[C@H]1O`, -7.13%.
On the same count and under the same terms, to `NC(Cn1ccc(=O)c(O)c1)C(=O)O` (configuration not stated) belongs 17.3%; to `CCOC(=O)[C@H](CCc1ccccc1)N[C@H](C)C(=O)N1C2CCCCC2C[C@H]1C(=O)O` (some centres not stated), 7.88%.
Take `CCCC(=O)Nc1ncnc2c1ncn2[C@@H]1O[C@@H]2COP(=O)(O)O[C@H]2[C@H]1OC(=O)CCC`: the inhibition was 10.5%.
The same measure, in the same setting: the figure for `C[C@]12CCC3c4ccc(OS(=O)(=O)O)cc4CCC3C1CC[C@H]2O` (some centres not stated) is 3.17%.
As for `CCN1CCCC1CNC(=O)c1cc(S(N)(=O)=O)ccc1OC` (configuration not stated), the inhibition is -9.64%.
As to `COC1=CC(=O)C=C(OC)C1=O`, the inhibition was 1.73%.
Still for that read-out and setting: to `C#CCCCCCCCCCCCC(O)CC(O)CO` (configuration not stated) belongs 6.35%; to `COc1c2ccoc2nc2c(OC)c(OCC(O)C(C)(C)O)ccc12` (configuration not stated), -4.68%; to `NC1(C(=O)O)CCCC1`, -12.6%.
As to `COc1ccc2c(=O)c(CC(=O)O)coc2c1`, the inhibition is -1.05%.
The same measure, in the same setting: to `COc1ccc(-c2coc3cc(O)ccc3c2=O)c(O)c1O` belongs 9.58%.
On the same count and under the same terms, the figure for `CCOC(=O)C1=C(O)C(=O)N(Cc2ccccc2)C1` is -9.58%; for `O=c1[nH]c2cc(Cl)c(Cl)cc2[nH]c1=O` it is 1.1%; for `COc1c2c(cc3occ(-c4ccc5c(c4)OCO5)c(=O)c13)OC(C)(C)C=C2` it is -0.247%.
In the case of `O=C1c2ccc(O)c(O)c2C(=O)c2c(O)ccc(O)c21`, the inhibition is 4.26%.
For `O=C(O)c1cc(=O)c2cccc(O)c2[nH]1`, the inhibition was 4.89%.
Same read-out and setting: to `COc1c2ccoc2c(OC)c2oc(=O)ccc12` belongs 6.1%; to `CC(=O)O[C@@H]1CC2C(C)(C)[C@H](O)CC[C@]2(C)C2CC[C@@]3(C)[C@H](c4ccoc4)OC(=O)C4OC43[C@@]21C` (some centres not stated), -1.03% and -1.39%; to `COc1cc(OC)c2ccc(=O)oc2c1`, 9.07%.
The same measure, in the same setting: the figure for `COc1cc(C)c2c(=O)cc(-c3ccccc3)oc2c1` is 5.95%; for `O=C(O)c1cc([N+](=O)[O-])ccc1NCCCc1ccccc1` it is 11.2%; for `CC(CCc1ccc(O)cc1)NCCc1ccc(O)c(O)c1` (configuration not stated) it is 1.78%.
On the same count and under the same terms, to `NC(=O)c1cccc(N)c1` belongs 10.1%; to `COc1c(OC)c2occc2c2oc(=O)ccc12`, -3.21%; to `CC1(C)CC2C1CCC1(C)OC1CCC2(C)O` (configuration not stated), 19.1%.

Tested on in the next assay: not listed separately
In words: EMT-state selective cytotoxicity in co-culture – imaging, PC-3E GFP, TEM4-18 mCherry, primary screen (AID 1345086;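 active means compounds killing one labelled cell type while sparing the other, by normalised counts and ratio limits, not self-fluorescent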;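 further: normalised mesenchymal count divided by normalised epithelial count so high means epithelial killing; cells exposed to compound for 72 h before imaging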). To be noted: PC-3E GFP / TEM4-18 mCherry co-culture, imaging cell counts; at 1 µM; actives lie on both sides; counts scaled to control wells, 1 = unselective.
Consider `O=C(O)c1cc2ccccc2[nH]1`, for which the red/green cell ratio (normalised) was 1.04.
On the same count and under the same terms, to `O=C(/C=C/c1ccccc1)c1ccc(O[C@@H]2O[C@H](CO)[C@@H](O)[C@H](O)[C@H]2O)cc1O` belongs 1.
As for `CC(C)=CCc1c2c(c3occ(-c4ccc(O)cc4)c(=O)c3c1O)C=CC(C)(C)O2`, the red/green cell ratio (normalised) is 1.02.
Regarding `N#Cc1ccc2c(c1)N(CCCN1CCC(O)CC1)c1ccccc1S2`, the red/green cell ratio (normalised) is 1.05.
For `CON`, the red/green cell ratio (normalised) is 1.03.
Still for that read-out and setting: the figure for `CC(C)=CCc1c2c(c3occ(-c4ccc(O)c(O)c4)c(=O)c3c1O)C=CC(C)(C)O2` is 0.76; for `CC(C)=CCOc1cc2oc(=O)ccc2cc1O` it is 1.03.
On to `C=C(C)[C@H]1COc2cc3oc(=O)ccc3cc2O1`, for which the red/green cell ratio (normalised) was 0.95.
On the same count and under the same terms, the figure for `C=NC(C(=O)NC1C(=O)N2C1SC(C)(C)C2C(=O)O)c1ccccc1` (configuration not stated) is 1.12; for `O=C1C=CC(=C(c2ccc(O)cc2)c2ccc(O)cc2)C=C1` it is 0.79; for `NC1=NCCN1CC(=O)O` it is 0.92.
With `CC(=O)c1c(O)c(C)c(O)c2c1OC1=CC(=O)C(C(C)=O)C(=O)C12C` (configuration not stated), the red/green cell ratio (normalised) was 0.89.
On the same count and under the same terms, the figure for `CC(=O)N[C@@H]1[C@@H](O)[C@H](O)[C@@H](CO)O[C@H]1O` is 0.98.
Regarding `NC(Cn1ccc(=O)c(O)c1)C(=O)O` (configuration not stated), the red/green cell ratio (normalised) was 1.1.
Same read-out and setting: the figure for `CCOC(=O)[C@H](CCc1ccccc1)N[C@H](C)C(=O)N1C2CCCCC2C[C@H]1C(=O)O` (some centres not stated) is 0.91; for `C[C@]12CCC3c4ccc(OS(=O)(=O)O)cc4CCC3C1CC[C@H]2O` (some centres not stated) it is 0.87.
Turning to `COC1=CC(=O)C=C(OC)C1=O`, the red/green cell ratio (normalised) was 0.91.
For the molecule `C#CCCCCCCCCCCCC(O)CC(O)CO` (configuration not stated), the red/green cell ratio (normalised) is 0.88.
On the same count and under the same terms, to `COc1c2ccoc2nc2c(OC)c(OCC(O)C(C)(C)O)ccc12` (configuration not stated) belongs 0.91; to `NC1(C(=O)O)CCCC1`, 0.86; to `COc1ccc2c(=O)c(CC(=O)O)coc2c1`, 0.91.
On the same count and under the same terms, the figure for `COc1ccc(-c2coc3cc(O)ccc3c2=O)c(O)c1O` is 0.97.
Take `O=c1[nH]c2cc(Cl)c(Cl)cc2[nH]c1=O`: the red/green cell ratio (normalised) is 1.09.
On to `COc1c2c(cc3occ(-c4ccc5c(c4)OCO5)c(=O)c13)OC(C)(C)C=C2`, for which the red/green cell ratio (normalised) was 0.95.
For `O=C1c2ccc(O)c(O)c2C(=O)c2c(O)ccc(O)c21`, the red/green cell ratio (normalised) was 1.12.
On the same count and under the same terms, the figure for `O=C(O)c1cc(=O)c2cccc(O)c2[nH]1` is 1.29.
On the same count and under the same terms, the figure for `COc1c2ccoc2c(OC)c2oc(=O)ccc12` is 1.06; for `CC(=O)O[C@@H]1CC2C(C)(C)[C@H](O)CC[C@]2(C)C2CC[C@@]3(C)[C@H](c4ccoc4)OC(=O)C4OC43[C@@]21C` (some centres not stated) it is 1.03; for `COc1cc(OC)c2ccc(=O)oc2c1` it is 1.1.
Same read-out and setting: the figure for `COc1cc(C)c2c(=O)cc(-c3ccccc3)oc2c1` is 0.85; for `COc1c(OC)c2occc2c2oc(=O)ccc12` it is 0.97; for `CC1(C)CC2C1CCC1(C)OC1CCC2(C)O` (configuration not stated) it is 1.05.
